Structures are written as SMILES. The source made the active and inactive calls. No rule for the calls is given here.

Here are results for 40 compounds from PubChem BioAssay (NCATS).
Potency is read from the fitted curve at half-maximal effect.

In the assay the test system is HIV-1 nucleocapsid protein NCp7 (binding to TG oligonucleotide). Description: HIV Nucleocapsid (AID 346).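 Also: potency is for inhibitors that block NC binding and lower polarization.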 The following applies: HIV-1 NC / fluorescein-TGTGTGTG probe, fluorescence polarization. The method in brief: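 10 nM TG4xF probe with 100 nM nucleocapsid protein in high-salt Hepes pH 7.5 (250mM NaCl) containing 1uM ZnCl2 and reducing agents. Compound inhibition of binding was read as fluorescein polarization after 1 hr at room temperature.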
On to `COc1ccc(-c2nc3cnc(Nc4cccc(OC)c4)nc3n(C3CC3)c2=O)cc1`, for which the Potency was 15.7 µM (inactive).

For the compound `COc1ccccc1-c1ccc2ncnc(N3CCN(C)CC3)c2c1`, the Potency is > 20 µM (inactive).

For `CN1CCN(c2nc(-c3cccnc3)nc3ccccc23)CC1`, the Potency was > 20 µM (inactive).

On to `COc1ncc2nc(-c3cn(C)c4ccccc34)c(=O)n(C[C@H]3CCCO3)c2n1`, for which the Potency was > 20 µM (inactive).

For the compound `COc1ccc(-n2c(=O)c(CCc3ccccc3)nc3cnc(N(C)C)nc32)cc1`, the Potency is > 20 µM (inactive).

In the case of `COc1ccc(-n2c(=O)c(-c3ccccc3)nc3cnc(N4CCN(C)CC4)nc32)cc1`, the Potency is > 20 µM (inactive).

For the compound `COc1ccc2[nH]cc(CCNc3nc(-c4ccc(N(C)C)cc4)nc4ccccc34)c2c1`, the Potency was > 20 µM (inactive).

In the case of `CC(=O)NCCNc1cc(-c2ccccc2C)ncn1`, the Potency is > 20 µM (inactive).

Turning to `COc1ccccc1CN1CCC2(CC1)CCN(C(=O)c1csnn1)CC2`, the Potency is > 20 µM (inactive).

Regarding `COc1ccccc1CNc1ccnc(-c2ccc(C(=O)N(C)C)cc2)n1`, the Potency is > 20 µM (inactive).

Regarding `CC(C)CN1CC2(CCN(C(=O)c3ccco3)CC2)C1`, the Potency is > 20 µM (inactive).

Turning to `CCNc1ncc2nc(C)c(=O)n(CCc3ccccc3)c2n1`, the Potency is > 20 µM (inactive).

Take `COc1ccc(CNc2ncncc2-c2ccccc2OC)c(OC)c1`: the Potency was > 20 µM (inactive).

With `COc1ncc2nc(C)c(=O)n(C3CC3)c2n1`, the Potency was > 20 µM (inactive).

As to `O=c1c(-c2ccccc2)nc2cncnc2n1Cc1ccccc1Cl`, the Potency is > 20 µM (inactive).

As to `COCCNc1ncncc1-c1c(C)noc1C`, the Potency was > 20 µM (inactive).

For the compound `COCCn1c(=O)c(-c2cccc(C#N)c2)nc2cnc(N3CCN(C)CC3)nc21`, the Potency was > 20 µM (inactive).

In the case of `COc1ccc(-c2nc3cnc(Nc4cccc(OC)c4)nc3n(Cc3cccs3)c2=O)cc1`, the Potency was 0.247 µM (active).

For the compound `CS(=O)(=O)Nc1cccc(-c2nc(N3CCNCC3)c3ccccc3n2)c1`, the Potency was > 20 µM (inactive).

For `O=C(c1ccco1)N1CCC[C@@]2(CCN(Cc3ccccc3)C2)C1`, the Potency is > 20 µM (inactive).

As to `CCNc1ncc2nc(-c3ccc(F)cc3)c(=O)n(-c3ccccc3)c2n1`, the Potency was > 20 µM (inactive).

Take `CNc1nc(-c2ccccc2CN(C)C)nc2ccccc12`: the Potency was > 20 µM (inactive).

In the case of `CN(C)C(=O)c1ccc(-c2nc(N(C)C)c3ccccc3n2)cc1`, the Potency was > 20 µM (inactive).

`Cn1c(=O)c(-c2ccc(Cl)cc2)nc2cnc(Oc3cccc(Cl)c3)nc21`: the Potency was > 20 µM (inactive).

Take `COc1ccc(Oc2ncc3nc(C)c(=O)n(Cc4ccc(F)cc4)c3n2)cc1`: the Potency was > 20 µM (inactive).

Consider `O=C(c1cccc(F)c1)N1CCC2(CCCN(Cc3ccccc3)C2)CC1`, for which the Potency was > 20 µM (inactive).

On to `COc1cccc(-c2cncnc2NCc2ccc(OC)cc2OC)c1`, for which the Potency was > 20 µM (inactive).

With `O=C(c1cc(C(F)(F)F)cc(C(F)(F)F)c1)N1CCC2(CC1)CN(Cc1ccccc1)C2`, the Potency is > 20 µM (inactive).

As for `COc1cccc(-c2ccc3ncnc(NCc4cnc(C)cn4)c3c2)c1`, the Potency is > 20 µM (inactive).

`CCNc1ncc2nc(-c3ccc(Cl)cc3)c(=O)n(Cc3ccc(F)cc3)c2n1`: the Potency was 14 µM (inactive).

Consider `COc1ccccc1-c1cc(Nc2ccn[nH]2)ncn1`, for which the Potency is > 20 µM (inactive).

With `CC(=O)N1CCC2(CC1)CN(C(c1ccccc1)c1ccccc1)C2`, the Potency was > 20 µM (inactive).

Consider `COc1ccccc1CNc1nc(-c2ccoc2)nc2ccccc12`, for which the Potency is > 20 µM (inactive).

Regarding `Cc1cnc(CNc2cc(-c3ccccc3C(F)(F)F)ncn2)cn1`, the Potency was > 20 µM (inactive).

In the case of `COc1ccc(CNc2ncncc2-c2ccoc2)c(OC)c1`, the Potency is > 20 µM (inactive).

Turning to `COc1ccc(NC(=O)N2CC[C@@]3(CCCN(C(=O)c4cc(C(F)(F)F)cc(C(F)(F)F)c4)C3)C2)cc1`, the Potency was > 20 µM (inactive).

For the compound `COc1ccc(CNc2nc(-c3ccccc3CN(C)C)nc3ccccc23)c(OC)c1`, the Potency is > 20 µM (inactive).

For `CN1CCN(c2ncc3ncc(=O)n(C[C@H]4CCCO4)c3n2)CC1`, the Potency is > 20 µM (inactive).

For `COc1ccc2[nH]cc(CCNc3ncncc3-c3ccccc3C(F)(F)F)c2c1`, the Potency was > 20 µM (inactive).

Take `CC(C)NC(=O)N1CC[C@@]2(CCCN(C(=O)c3cccn3C)C2)C1`: the Potency is > 20 µM (inactive).
